AHR act: AHR activators, primary screen, cell-based, luminescence, luciferase reporter, human; Aryl hydrocarbon receptor (Homo sapiens), P35869; AHR-responsive luciferase reporter cells; activation, % at 5 µM; hit rate 2.5% among 320,000; AID 2796, 2010; in the data active means activation above about 47%;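 further: 0% = vehicle wells and 100% = reference agonist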
Target sequence (P35869 whole entry, looked up): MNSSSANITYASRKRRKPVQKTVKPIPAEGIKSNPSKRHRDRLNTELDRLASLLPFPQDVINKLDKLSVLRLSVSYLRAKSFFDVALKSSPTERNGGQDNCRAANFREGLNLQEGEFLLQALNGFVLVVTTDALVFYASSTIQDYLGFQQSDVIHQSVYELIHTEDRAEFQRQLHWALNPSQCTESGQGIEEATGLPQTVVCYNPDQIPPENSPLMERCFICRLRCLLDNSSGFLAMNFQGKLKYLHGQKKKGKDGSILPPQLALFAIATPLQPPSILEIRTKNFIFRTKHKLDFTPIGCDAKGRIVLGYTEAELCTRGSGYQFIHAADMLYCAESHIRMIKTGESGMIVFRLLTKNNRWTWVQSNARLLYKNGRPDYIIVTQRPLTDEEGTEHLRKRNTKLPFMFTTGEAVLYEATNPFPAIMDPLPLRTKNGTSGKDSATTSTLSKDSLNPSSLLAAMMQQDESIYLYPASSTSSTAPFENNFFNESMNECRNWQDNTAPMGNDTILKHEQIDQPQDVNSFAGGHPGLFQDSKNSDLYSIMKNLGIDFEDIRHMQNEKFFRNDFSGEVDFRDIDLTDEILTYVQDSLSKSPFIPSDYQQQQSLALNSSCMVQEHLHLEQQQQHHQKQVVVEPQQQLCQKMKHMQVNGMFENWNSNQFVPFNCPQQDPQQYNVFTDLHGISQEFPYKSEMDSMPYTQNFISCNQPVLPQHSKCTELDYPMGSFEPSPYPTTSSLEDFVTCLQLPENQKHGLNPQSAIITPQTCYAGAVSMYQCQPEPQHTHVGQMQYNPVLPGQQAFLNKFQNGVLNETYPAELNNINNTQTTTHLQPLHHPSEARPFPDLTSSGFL
HSF-1 act: HSF-1 activators, primary screen, NIH3T3-HGL cells, MG132 stress, luminescence, single point | NIH3T3-HGL HSF-1 luciferase reporter, 8 h; 100% = twice DMSO control signal | activation, % at 9 µM | hit rate 1.7% among 300,000;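 active means mean replicate activation of at least 50% with a set share of replicates each reaching 50%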;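 further: 0% = median of the neutral control wells and 100% = twice that signal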
GAA850 FXN act: FXN promoter activators, primary screen, cell-based, luciferase luminescence, HEK293 lucGAA850. HEK293 lucGAA850 FXN promoter luciferase reporter, 24 h; percent of 10 µM SAHA response. activation, % at 6 µM. hit rate 0.56% among 360,000. AID 540364, 2011;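 active means activation above the average of all compounds screened plus 3 SD, cutoff fixed separately per campaign, cut at about 7.5% in these data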;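 further: 0% = DMSO wells and 100% = 10 µM SAHA wells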
HSF1 inhib: HSF1 inhibitors in luciferase reporter cells, primary screen, cell-based, NIH3T3, luminescence. NIH3T3-HGL HSE-luciferase, MG132-induced, luminescence 8 h; active compounds read low. activity change, negative = inhibition, % at 7.5 µM (by protocol). hit rate 0.77% among 300,000;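 active means more than half of replicate wells show activity change below -50%, luminescence cut by over half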;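 further: luciferase reports HSF-1 transcriptional activity via heat shock element; 0% = median of DMSO wells and -100% = zero luminescence signal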
Starred values were filed as active, the others as inactive. Only some compounds are listed: those with a hit (about 4.6% of all), similar ones and a draw of the others.

How did COc1cc([C@@H]2[C@H]3CNCC=C3C(C#N)=C(N)C2(C#N)C#N)ccc1OC(C)C do in these assays?
AHR act: 0.6; HSF-1 act: -4.4; GAA850 FXN act: 0.2; HSF1 inhib: -6.1

Results for COc1ccc(Nc2nc(Nc3ccc(OC)cc3)nc(-n3[nH]c(=O)c(C)c3C)n2)cc1 ?
AHR act: 20.6; HSF-1 act: -64.1; GAA850 FXN act: -7.1; HSF1 inhib: -62.5*

Results for NS(=O)(=O)c1ccc(NC(=O)CN2CCCCC2)cc1 ?
AHR act: -0.3; HSF-1 act: 8.1; GAA850 FXN act: 0.8; HSF1 inhib: -2.6

How did CCc1cc2ccc(C)c(C)c2nc1SCC(=O)NNC(=O)c1ccco1 do in these assays?
AHR act: 24.4; HSF-1 act: 2.6; GAA850 FXN act: 0.2; HSF1 inhib: 0.2

How did Cc1ccnc(NC(=O)c2sc3cc(Cl)ccc3c2Cl)c1 do in these assays?
AHR act: 10.1; HSF-1 act: 54.3*; GAA850 FXN act: 4.8; HSF1 inhib: 6.0

How did Cc1nn(Cc2ccccc2)c2c1C(c1cccc(Cl)c1)C(C#N)=C(N)O2 (centres undefined) do in these assays?
AHR act: -1.9; HSF-1 act: 1.5; GAA850 FXN act: -0.3; HSF1 inhib: -3.2

Results for O=C(Nc1ccc(Br)cn1)c1ccc2ccccc2c1 ?
AHR act: 47.8*; HSF-1 act: inconclusive; GAA850 FXN act: 0.6; HSF1 inhib: 17.9

What do the screens show for `COc1ccccc1/C=N\N=C(\N)c1ccccn1`?
AHR act: 71.3*; HSF-1 act: -0.5; GAA850 FXN act: 2.1; HSF1 inhib: 3.2

What do the screens show for `Cc1cc(C(=O)COC(=O)c2cccnc2Cl)c(C)n1CC1CCCO1` (centres undefined)?
AHR act: -1.3; HSF-1 act: -81.5; GAA850 FXN act: -13.4; HSF1 inhib: -76.9*

Results for COc1cc(/C=N\NC(=O)c2sc(N)nc2C)cc(OC)c1OC ?
AHR act: 62.3*; HSF-1 act: -13.5; GAA850 FXN act: 3.3; HSF1 inhib: 5.3

Results for CCn1c2ccccc2c2cc(NC(=O)COc3ccc(OC)cc3)ccc21 ?
AHR act: 28.5; HSF-1 act: 9.4; GAA850 FXN act: -0.6; HSF1 inhib: 2.3

What do the screens show for `Cc1ccc(S(=O)(=O)N2c3ccccc3OCC2c2ccccc2)cc1` (centres undefined)?
AHR act: 1.0; HSF-1 act: 56.1*; GAA850 FXN act: 0.6; HSF1 inhib: 5.1

Results for COc1cccc(-c2c(C#N)c(N)nc3c2c(C)nn3-c2ccccc2)c1O ?
AHR act: 11.5; HSF-1 act: 62.7*; GAA850 FXN act: 2.9; HSF1 inhib: 52.0

How did Cn1c(CNc2ccc(F)cc2)nc2ccccc21 do in these assays?
HSF-1 act: 26.5; GAA850 FXN act: 6.8; HSF1 inhib: 31.0

Results for CCOC(=O)c1c(NC(=O)CSc2ncn[nH]2)sc(C(C)=O)c1C ?
AHR act: 0.8; HSF-1 act: -11.6; GAA850 FXN act: 2.4; HSF1 inhib: 2.2

What do the screens show for `CCN(CC)S(=O)(=O)c1cc(C(=O)Nc2cc(C)on2)ccc1Cl`?
AHR act: -0.6; HSF-1 act: -69.7; GAA850 FXN act: 1.6; HSF1 inhib: -60.6*

Results for Cn1c(NCCCO)nc2ccccc21 ?
AHR act: 3.2; HSF-1 act: 2.4; GAA850 FXN act: -0.4; HSF1 inhib: -4.2

Results for O=C(O)CCCCCNS(=O)(=O)c1cccc2c1C(=O)c1ccccc1C2=O ?
AHR act: 6.2; HSF-1 act: 19.6; GAA850 FXN act: -2.9; HSF1 inhib: -4.1

How did Cc1cc(C)c2[nH]c(=O)c(CN(CC3CCCO3)C(=S)Nc3ccccc3)cc2c1 (centres undefined) do in these assays?
AHR act: 9.5; HSF-1 act: 1.6; GAA850 FXN act: 0.3; HSF1 inhib: -10.3

What do the screens show for `COc1ccc2cc(Br)ccc2c1CC(=O)N(C)C`?
AHR act: -0.7; HSF-1 act: 11.1; GAA850 FXN act: -1.7; HSF1 inhib: -0.4

How did COc1ccccc1-c1nnc(SCC(=O)NC2CCCCC2)o1 do in these assays?
AHR act: 21.9; HSF-1 act: 2.4; GAA850 FXN act: 2.8; HSF1 inhib: 3.0

What do the screens show for `CC1Cc2cc(S(=O)(=O)N3CCCC(C(=O)N4CCCCC4)C3)ccc2N1C(=O)C1CC1` (centres undefined)?
AHR act: -0.3; HSF-1 act: -0.4; GAA850 FXN act: -0.6; HSF1 inhib: 1.5

What do the screens show for `Cc1nnc(Nc2ccc(F)cc2)c2ccccc12`?
AHR act: 41.7; HSF-1 act: -4.0; GAA850 FXN act: 1.9; HSF1 inhib: 2.9

High-throughput results: PubChem BioAssay, several laboratories
